CHRM1 antagonist – blocks human M1 muscarinic receptor; P11229; CHO-K1 hM1, Fluo-8 calcium fluorescence, ACh EC80 antagonist; inhibition, % at 3 µM; 360,000 compounds, 1.3% hits; AID 588852;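 active = percent inhibition above its own plate's cutoff, namely the mean of that plate's compound wells plus 3 SD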;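 note: peak over basal fluorescence ratio during 140 s after agonist addition; 0% = ACh EC80 plus DMSO and 100% = DMSO alone without agonist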
Target sequence (P11229 whole entry, looked up): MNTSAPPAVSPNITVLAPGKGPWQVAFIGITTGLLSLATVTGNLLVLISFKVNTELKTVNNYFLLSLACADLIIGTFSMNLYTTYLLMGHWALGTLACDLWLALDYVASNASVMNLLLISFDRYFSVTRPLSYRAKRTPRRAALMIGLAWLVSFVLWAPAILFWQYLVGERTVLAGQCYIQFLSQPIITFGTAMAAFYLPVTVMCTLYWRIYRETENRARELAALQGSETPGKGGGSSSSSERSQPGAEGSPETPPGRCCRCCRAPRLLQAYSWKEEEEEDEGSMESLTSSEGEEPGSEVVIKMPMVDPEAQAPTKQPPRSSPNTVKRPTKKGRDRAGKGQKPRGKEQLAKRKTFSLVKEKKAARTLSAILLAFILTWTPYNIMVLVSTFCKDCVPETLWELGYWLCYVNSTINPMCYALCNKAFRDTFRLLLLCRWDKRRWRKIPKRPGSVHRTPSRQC
M1 PAM parental – M1 PAM counterscreen hit in parental CHO-K1 cells | AID 602247 | activation, % at 3 µM | ATP EC20, Fluo-8 calcium fluorescence; 0% at ATP EC20, 100% at ATP max | 360,000 compounds, 0.02% hits;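 active = activation above the run cutoff, the mean activation of all test compounds plus 3 SD, cut at about 40% in these data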;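 note: peak over basal fluorescence ratio in a 140 s read after ATP addition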
CHRM1 agonist – human M1 muscarinic receptor agonism; AID 588814; CHO-K1 hM1, Fluo-8 calcium fluorescence, agonist mode; 0% DMSO, 100% acetylcholine EC100; activation, % at 3 µM; 360,000 compounds, 0.33% hits;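 active = activation above the run's mean compound activation plus 3 SD, cut at about 16% in these data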;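 note: peak over basal fluorescence ratio within a 140 s kinetic read after compound addition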
CHRM1 PAM – human CHRM1 positive allosteric modulation | CHO-K1 hM1, Fluo-8 calcium fluorescence, ACh EC20; 0% = ACh EC20, 100% = maximal ACh | activation, % at 3 µM | 360,000 compounds, 0.088% hits | AID 588819; in the data active = activation above about 19%, passing the limit was not always enough
CHO-K1 Ca antag – M1 antagonist counterscreen hit in parental CHO-K1 cells. ATP-induced calcium, Fluo-8 fluorescence. inhibition, % at 3 µM. 360,000 compounds, 0.6% hits. AID 602250;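 active = inhibition above a per-plate cutoff, the plate's mean sample inhibition plus 3 SD, cut at about 24% in these data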;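 note: 0% = DMSO plus EC80 ATP and 100% = DMSO alone without ATP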
CHO-K1 Ca ag – counter-screen for M1 agonists: effect in parental CHO-K1 cells; activation, % at 3 µM; Fluo-8 calcium fluorescence; scaled to maximal ATP response, vehicle zero; 360,000 compounds, 0.48% hits; AID 602248; in the data active = activation above about 15%;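 note: untransfected CHO-K1 host cells lacking M1 receptor as counterscreen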
An asterisk follows results filed as active. This is a sample that favours compounds with a hit; in the whole collection about 2.4% have one here.

SMILES	CHRM1 antagonist	M1 PAM parental	CHRM1 agonist	CHRM1 PAM	CHO-K1 Ca antag	CHO-K1 Ca ag
Cc1cc(NC(=O)c2cc(S(=O)(=O)N3CCCCC3)ccc2C)n(-c2ccccn2)n1	-16	6	-3	0	-11	0
O=C(NCc1ccccc1F)C1CCN(S(=O)(=O)c2ccccc2)CC1	-7	0	-2	8	-11	2
N/C(=N\OC(=O)CSc1ccccc1)c1ccccn1	-24	8	-1	28*	-6	0
COc1cccc(NC(=O)CN(C)C(=O)c2cc(-c3ccccc3)nc3ccccc23)c1	16	4	-1	-4	3	7
COc1ccccc1C(CNC(=O)c1cccc(S(=O)(=O)Nc2ccc(C)cc2)c1)N1CCCC1 (stereo unspecified)	78*	18	-7	-23	-1	3
NC(=O)CC(NC(=O)Cc1ccc(Br)cc1)c1ccc(NC2CCN(Cc3ccccc3)CC2)c([N+](=O)[O-])c1 (stereo unspecified)	43*	10	-13	-36	-5	0
O=C(c1ccc2ccccc2c1)N1CCN(c2ccccn2)CC1	-10	-24	-7	5	1	1
COc1ccc(-c2noc(CCCC(=O)NC3CCCC3)n2)cc1	10	-4	-1	-13	4	14
O=C(c1ccco1)N1CCN(C(c2ccccc2Cl)c2nnnn2Cc2cccs2)CC1 (stereo unspecified)	10	6	0	-12	14	5
COc1cc(/C=N/Nc2nc(Nc3ccccc3)nc(-n3nc(C)cc3C)n2)cc(OC)c1OC	26*	7	-5	-18	6	5
O=C1c2ccccc2CC1Sc1nnc(-c2ccncc2)o1 (stereo unspecified)	-4	-7	1	4	24*	0
CCN(CC)CCCNC(=O)CC1Oc2ccc(C)cc2NC1=O (stereo unspecified)	8	2	-14	-14	-2	0
CCc1noc(C)c1C(=O)OCC(=O)Nc1nc(-c2ccc(F)c(F)c2)cs1	42*	4	-2	-22	-11	5
COC(=O)c1ccc2c(c1)N(C)CCS2	-15	10	-5	7	-8	0
Cc1ccc(C)c(NC(=O)C(NCC(C)(C)N2CCOCC2)c2ccccc2)c1 (stereo unspecified)	92*	17	-8	-27	-10	1
Cc1cc(C(=O)Nc2cccc3c2O[C@H](CN(C)CC2CC2)[C@@H](C)CN([C@H](C)CO)C3=O)n(C)n1	-6	56*	5	7	-28	10
O=C1CCCC2=C1C(c1ccc(Cl)cc1)N1C(=O)CCSC1=N2 (stereo unspecified)	14	-4	-3	-1	15	0
C[N+]1(C)CC[C@H](OC(=O)[C@@](O)(c2ccccc2)C2CCCC2)C1	100*	-8	-7	-26	17	0
c1ccc2oc(SCc3cn4ccsc4n3)nc2c1	6	8	-6	-10	0	0
COc1ccc(C)cc1NC(=O)c1ccc(NC(=O)CC2SC(N3CCCC3)=NC2=O)cc1 (stereo unspecified)	-15	15	0	11	-13	0
C#CCOCCOCCOCCNc1nc(N2CCN(C(=O)CCCCCCCCCCNC(=O)[C@@H](CCC(=O)O)n3cc(CCCCCN)nn3)CC2)nc(N2CCN(C(=O)CCCCCCCCCCNC(=O)[C@H](CCCCN)n3cc(C[C@@H](C)CC)nn3)CC2)n1	10	5	20*	-16	-12	3
CN1/C(=C/C(=O)c2ccc(Cl)cc2)Sc2cc3c(cc21)OCO3	0	17	-7	6	-13	4
CC(C)CN1Cc2ccccc2Oc2cc(Br)ccc2S1(=O)=O	-11	41*	29*	16	-14	5
O=[N+]([O-])c1cccnc1N1CCC(c2cc(-c3ccc(Cl)cc3Cl)n[nH]2)CC1	3	-7	-2	-1	17	0
CN(CC(=O)Nc1c(Cl)cccc1Cl)C(=O)CNC(=O)c1ccc2c(c1)OCO2	10	-1	-2	-3	1	1
SMILES	CHRM1 antagonist	M1 PAM parental	CHRM1 agonist	CHRM1 PAM	CHO-K1 Ca antag	CHO-K1 Ca ag
Nc1ccn(CC(=O)NCCCc2ccccc2)c(=O)n1	-8	12	-2	7	-8	1
CCCCN(CC)C(=O)c1cc2cc3ccc(OC)cc3nc2o1	-8	-20	-1	5	25*	1
CCN1/C(=C2\C(=O)N(c3ccccc3)N=C2C)C=Cc2cc(C)ccc21	11	-11	20*	-14	15	24*
C=CCN1C(=O)/C(=C/c2ccc(OCC(=O)O)cc2)S/C1=N/c1nccs1	1	13	-5	2	-12	0
Nc1ccc2c(c1)Cc1cc([N+](=O)[O-])ccc1-2	20	9	5	-12	13	26*
OC(c1ccccc1)(c1nc(-c2cccc3cccnc23)cs1)C(F)(F)F (stereo unspecified)	-2	12	-6	-1	5	1
COc1ccc(-c2oc(=O)c3cc(OC)c(OC)cc3c2C#CCCCO)cc1	7	-1	-10	-4	-12	0
CC1CCCCC1NC(=O)CSc1ccsc1[N+](=O)[O-] (stereo unspecified)	-8	22	-10	10	-5	2
NC(=O)COC(=O)c1cc(-c2cccs2)nn1-c1ccccc1	2	10	-2	6	-6	0
COc1ccc(NC(=O)CSC2CCCCC2)cc1	-6	-3	-7	6	-16	0
Cc1nc2sc3c(c2c(=N)n1N)CC(C)(C)OC3	9	15	-6	-1	-10	3
CC(=O)Nc1ccc(Sc2ccccc2C(=O)Nc2ccc(F)cc2)cn1	-7	-7	5	1	3	4
CCCCNC(=O)C1(C)CCC(=O)N1c1cc(C(C)(C)C)nn1C (stereo unspecified)	5	-2	-6	-2	32*	0
COc1ccc(CCNC(=O)c2cc(-c3ccccc3)c(N3CCOCC3)s2)cc1OC	17	-6	6	-6	-1	4
CCc1nnc(NC(=O)C2CCCN2C(=O)Nc2ccccc2)s1 (stereo unspecified)	-13	14	-6	12	-1	20*
CC(C)CN1C(=O)c2ccc(C(=O)Nc3ccccn3)cc2C1=O	-3	-7	-1	6	10	0
Cc1nn(CC(=O)O)c2ccccc12	-6	-3	0	-2	-13	0
S=C1NCCN1CC1CCN(CCC23CC4CC(CC(C4)C2)C3)CC1	85*	-11	-11	-31	-7	0
COc1cc(/C=C(\C#N)c2nc3ccc(C)cc3[nH]2)c([N+](=O)[O-])cc1OC	-29	19	13	4	-9	0
C/C(=N\Nc1cc(C)nc(NCc2ccccc2)n1)c1ccc([N+](=O)[O-])cc1	38*	11	-7	-15	-2	0
COc1ccc(-c2cc(C(=O)N3CCN(c4ccccc4O)CC3)c3ccccc3n2)cc1OC	46*	8	-2	-12	15	6

Compound activity deposited in PubChem BioAssay by The Scripps Research Institute Molecular Screening Center.
